The panel holds about 79,000 compounds, 15% with a hit somewhere; the sample as a whole holds those more often. The source made the active and inactive calls. Rule as the data show it: active = growth inhibition above about 70%; inactive = the rest.
Assays:
[1] = NCI Yeast Anticancer Drug Screen. Data for the rad52 strain (AID 147);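 also: 0% = growth of vehicle-treated control cultures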; conditions: S. cerevisiae rad52 mutant growth inhibition, stronger effect = higher value
Summary of the method: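 Vehicle-treated cultures served as the reference for growth inhibition of compound-exposed yeast bearing a DNA repair mutation.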

[2] = NCI Yeast Anticancer Drug Screen. Data for the rad50EPP+ strain (AID 151);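 also: 0% = growth of vehicle-treated control cultures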; conditions: S. cerevisiae rad50 mutant strain, stronger effect = higher value
Summary of the method: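 In this screen, rad50EPP+ yeast were exposed to compounds. Growth inhibition was scored against vehicle-treated controls.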

[3] = NCI Yeast Anticancer Drug Screen. Data for the rad50 strain (AID 155);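 also: 0% = growth of vehicle-only cultures of the same strain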; conditions: S. cerevisiae rad50 strain growth inhibition, stronger effect = higher value
Summary of the method: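 Compounds were tested on a yeast strain with an engineered DNA damage repair alteration; the reported value is growth inhibition normalised to vehicle treatment.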

[4] = NCI Yeast Anticancer Drug Screen. Data for the mec2-1 strain (AID 157); conditions: S. cerevisiae mec2-1 strain, stronger effect = higher value
Summary of the method: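 Vehicle-treated cultures served as reference for growth inhibition of compound-exposed mec2-1 yeast.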

[5] = NCI Yeast Anticancer Drug Screen. Data for the sgs1 mgt1 strain (AID 161);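 also: 0% = growth of cultures given vehicle only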; conditions: S. cerevisiae sgs1 mgt1 strain, stronger effect = higher value
Summary of the method: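 Mutant yeast exposed to compound; growth scored against vehicle-only wells.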

[6] = NCI Yeast Anticancer Drug Screen. Data for the CLN2oe strain (AID 163);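 also: 0% = growth of vehicle-only control cultures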; conditions: S. cerevisiae CLN2oe strain, stronger effect = higher value
Summary of the method: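 Inhibition relative to vehicle-treated yeast is reported. Cells: strain with genetic alteration in cell-cycle control, grown with compound.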

[7] = NCI Yeast Anticancer Drug Screen. Data for the cln2 rad14 strain (AID 165);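 also: 0% = growth equal to vehicle treated cultures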; conditions: S. cerevisiae cln2 rad14 strain, stronger effect = higher value
Summary of the method: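 Each compound was tested on cln2 rad14 yeast. Inhibition of growth was calculated against vehicle-exposed controls.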

[8] = NCI Yeast Anticancer Drug Screen. Data for the bub3 strain (AID 167); conditions: S. cerevisiae bub3 mutant strain, stronger effect = higher value
Summary of the method: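 Growth of a checkpoint-deficient yeast mutant is measured after compound exposure. Values represent inhibition relative to vehicle.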

[9] = NCI Yeast Anticancer Drug Screen. Data for the wt2 strain (AID 169);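 also: 0% = growth of vehicle-treated yeast cultures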; conditions: S. cerevisiae wt2 strain growth inhibition, stronger effect = higher value
Summary of the method: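 Inhibition of yeast growth was determined after compound treatment, normalised to controls receiving only vehicle.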

[10] = NCI Yeast Anticancer Drug Screen. Data for the mlh1 strain (AID 171);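 also: 0% = growth of vehicle-treated control cultures of the same strain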; conditions: S. cerevisiae mlh1 strain growth inhibition, stronger effect = higher value
Summary of the method: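 Vehicle-normalised growth inhibition of a repair- or checkpoint-altered yeast strain following compound treatment.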

[11] = NCI Yeast Anticancer Drug Screen. Data for the sgs1 strain (AID 173);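 also: 0% = growth of vehicle-only control cultures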; conditions: S. cerevisiae sgs1 mutant, stronger effect = higher value
Summary of the method: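 Screen format: yeast with repair or checkpoint alterations, compound exposure, growth read relative to vehicle.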

[12] = NCI Yeast Anticancer Drug Screen. Data for the mlh1 rad18 strain (AID 175); conditions: S. cerevisiae mlh1 rad18 strain growth inhibition, stronger effect = higher value
Summary of the method: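 Vehicle-treated cultures served as the reference for growth inhibition in a yeast strain carrying DNA damage repair alterations exposed to each compound.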

[13] = NCI Yeast Anticancer Drug Screen. Data for the rad18 strain (AID 177); conditions: S. cerevisiae rad18 mutant growth inhibition, stronger effect = higher value
Summary of the method: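 Test articles were incubated with altered yeast defective in DNA damage repair. Results are given as inhibition of growth versus vehicle.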

[14] = at 5.0 µM (retest, dose inferred, filed as 0.5)
[15] = at 50.0 µM (retest, dose inferred, filed as 5.0)

Measured: growth inhibition

OC(c1ccc(Br)cc1)C(Cl)(Cl)Cl (stereo not drawn)
active: [1]; at 33.0 µM 87% | [1]; at 100.0 µM 98% | [2]; at 100.0 µM 95% | [3]; [14] 71% | [3]; at 33.0 µM 84% | [3]; [15] 99% | [3]; at 50.0 µM 81.2% | [3]; at 100.0 µM 97% | [4]; [14] 89% | [4]; at 33.0 µM 92% | [4]; [15] 99% | [4]; at 50.0 µM 86.8% | [4]; at 100.0 µM 99% | [5]; [15] 97% | [5]; at 50.0 µM 84.5% | [6]; at 33.0 µM 87% | [6]; at 100.0 µM 97% | [7]; [15] 98% | [7]; at 50.0 µM 80.8% | [8]; at 33.0 µM 91% | [8]; [15] 97% | [8]; at 50.0 µM 81.7% | [8]; at 100.0 µM 99% | [9]; at 33.0 µM 78% | [9]; at 100.0 µM 98% | [10]; at 33.0 µM 80% | [10]; at 100.0 µM 97% | [11]; at 33.0 µM 84% | [11]; at 100.0 µM 98% | [12]; [15] 99% | [12]; at 50.0 µM 76.2% | [13]; at 33.0 µM 90% | [13]; at 100.0 µM 98%
inactive: [1]; at 1.2 µM -5% | [1]; at 3.7 µM -1% | [1]; at 11.0 µM 5% | [2]; at 1.2 µM 4% | [2]; at 3.7 µM 3% | [2]; at 11.0 µM 4% | [2]; at 33.0 µM 38% | [3]; at 1.2 µM 16% | [3]; at 3.7 µM 14% | [3]; at 11.0 µM 21% | [4]; at 1.2 µM -19% | [4]; at 3.7 µM -19% | [4]; at 11.0 µM -1% | [5]; [14] 3% | [6]; at 1.2 µM 25% | [6]; at 3.7 µM 10% | [6]; at 11.0 µM 18% | [7]; [14] 68% | [8]; at 1.2 µM -17% | [8]; at 3.7 µM 15% | [8]; [14] -15% | [8]; at 11.0 µM 3% | [9]; at 1.2 µM -17% | [9]; at 3.7 µM -15% | [9]; at 11.0 µM -21% | [10]; at 1.2 µM -10% | [10]; at 3.7 µM -18% | [10]; at 11.0 µM -6% | [11]; at 1.2 µM 11% | [11]; at 3.7 µM 5% | [11]; at 11.0 µM 14% | [12]; [14] 62% | [13]; at 1.2 µM 4% | [13]; at 3.7 µM 4% | [13]; at 11.0 µM 32%
